Reference: the supplement of paper PMC5499739
Over roughly 16,000 sequences, “Z-score” has its median near -0.37; the highest 2% begin near 3.1. What follows is part of a selection rich in the highest values, with near analogues and random picks from the rest.

tested on: RBM10 RRM1-ZnF-RRM2 (GST-tagged construct); assay: RNAcompete 7-mer binding Z-score; higher = stronger binding preference
Method: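 RNAcompete: 20 pmol GST-tagged RBM10 RNA-binding constructs were incubated with a designed RNA pool of about 241,000 sequences up to 41 nt (1.5 nmol) on glutathione beads for 30 min at 4 °C and washed. Bound RNAs were identified by microarray hybridisation. Each RNA 7-mer is scored by a one-sided Z-score of its enrichment, computed over probes that contain the 7-mer within longer pool sequences.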

Going from GGGGAAG to GGUAAUU, the “RNAcompete 7-mer binding Z-score” value falls from 3.91 to 0.789.

Compared with ACUAACG, CGAUGUU is lower in “RNAcompete 7-mer binding Z-score” value: -0.409 for the first, -0.657 for the second.

Compared with AGUCGAC, CUAAUGC is lower in “RNAcompete 7-mer binding Z-score” value: 0.00944 for the first, -0.795 for the second.

Compared with ACAUCAG, CACUGAG is lower in “RNAcompete 7-mer binding Z-score” value: -0.191 for the first, -0.209 for the second.

Going from CGGGUAG to UGGGUAC, the “RNAcompete 7-mer binding Z-score” value rises from 2.23 to 2.59.

Going from UGGGUAU to UGGGUAG, the “RNAcompete 7-mer binding Z-score” value rises from 2.2 to 3.34.

Going from AGGGUAG to AGGGUAC, the “RNAcompete 7-mer binding Z-score” value falls from 3.71 to 2.7.

Going from CGCGAAC to GCUCGAC, the “RNAcompete 7-mer binding Z-score” value falls from -0.435 to -0.53.

First: AGUUCCU
Second: AGGCGUA
The “RNAcompete 7-mer binding Z-score” value of the first is lower: -0.77 for the first, 0.716 for the second.

Going from ACCUACA to CACGGGG, the “RNAcompete 7-mer binding Z-score” value rises from -0.814 to 2.77.

First: CACGGGA
Second: GACGGGU
The “RNAcompete 7-mer binding Z-score” value of the first is lower: 1.66 for the first, 2.37 for the second.

Compared with GACGGGA, GACGGGG is higher in “RNAcompete 7-mer binding Z-score” value: 2.3 for the first, 2.79 for the second.

Compared with AACGGGA, AACGGGU is lower in “RNAcompete 7-mer binding Z-score” value: 3.38 for the first, 3.25 for the second.

First: UACGGGU
Second: AACGGGG
The “RNAcompete 7-mer binding Z-score” value of the first is lower: 2.02 for the first, 3.65 for the second.

First: ACGGCGG
Second: AGCUCAG
The “RNAcompete 7-mer binding Z-score” value of the first is higher: 1.11 for the first, -0.486 for the second.

Going from ACAUAUC to AAGGAGU, the “RNAcompete 7-mer binding Z-score” value rises from -0.526 to 3.12.

First: AGUUUUG
Second: CUUAAAC
The “RNAcompete 7-mer binding Z-score” value of the first is higher: -0.0707 for the first, -0.646 for the second.

First: AGGGCUA
Second: UGUUGUU
The “RNAcompete 7-mer binding Z-score” value of the first is higher: 1.17 for the first, -0.286 for the second.

First: GUCGCGU
Second: CGGAAGG
The “RNAcompete 7-mer binding Z-score” value of the first is lower: -0.0124 for the first, 2.53 for the second.

Going from AGGAAGG to AGGAAGA, the “RNAcompete 7-mer binding Z-score” value falls from 4.46 to 1.64.

Compared with UGGAAGU, AGGAAGU is lower in “RNAcompete 7-mer binding Z-score” value: 1.6 for the first, 1.21 for the second.

Compared with UGGAAGG, GUGUAAG is lower in “RNAcompete 7-mer binding Z-score” value: 3.68 for the first, 1.28 for the second.

First: GGAGGGG
Second: GUAGAGG
The “RNAcompete 7-mer binding Z-score” value of the first is higher: 4.18 for the first, 4.02 for the second.

Compared with UUAGAGG, GGAGGGA is higher in “RNAcompete 7-mer binding Z-score” value: 1.24 for the first, 3.6 for the second.

Compared with AUAGAGG, AGAGGGA is higher in “RNAcompete 7-mer binding Z-score” value: 1.79 for the first, 2.16 for the second.

Compared with GGAGGAG, AGAGGGG is lower in “RNAcompete 7-mer binding Z-score” value: 2.84 for the first, 1.94 for the second.

First: UGAGGGC
Second: CGAGGGA
The “RNAcompete 7-mer binding Z-score” value of the first is lower: 2.22 for the first, 3.11 for the second.

Compared with AGAGGGC, GGAGGGC is higher in “RNAcompete 7-mer binding Z-score” value: 1.02 for the first, 3.27 for the second.

Going from AGAUAAG to GUUAACU, the “RNAcompete 7-mer binding Z-score” value falls from 0.989 to -0.398.

Going from UCCUGUA to UCAUGGG, the “RNAcompete 7-mer binding Z-score” value rises from -0.795 to 1.19.

Going from AAAACGU to AGAGUGG, the “RNAcompete 7-mer binding Z-score” value rises from -0.0197 to 2.77.

Going from GGAGUGA to GGAGAGG, the “RNAcompete 7-mer binding Z-score” value rises from 2.63 to 3.28.

Going from GGAGUGG to CGAGGGG, the “RNAcompete 7-mer binding Z-score” value falls from 4.61 to 3.29.

Going from GGAGAGA to CGAGGGC, the “RNAcompete 7-mer binding Z-score” value rises from 1.26 to 1.41.

First: CGAGGCG
Second: AGAGAGG
The “RNAcompete 7-mer binding Z-score” value of the first is lower: 1.5 for the first, 1.58 for the second.

Compared with GUCCAAA, GUUCACG is higher in “RNAcompete 7-mer binding Z-score” value: -0.424 for the first, -0.355 for the second.

Compared with UAAGCAU, UAUCAAU is higher in “RNAcompete 7-mer binding Z-score” value: -0.555 for the first, -0.46 for the second.

Going from CUGUGUA to UCUUUUG, the “RNAcompete 7-mer binding Z-score” value falls from -0.417 to -0.632.

First: AGCAGGA
Second: AACAGGG
The “RNAcompete 7-mer binding Z-score” value of the first is lower: 2.45 for the first, 3.73 for the second.

Going from CACAGGG to AACAGGC, the “RNAcompete 7-mer binding Z-score” value falls from 2.49 to 1.62.

First: AGCAGGG
Second: UGCAGGG
The “RNAcompete 7-mer binding Z-score” value of the first is higher: 3.39 for the first, 2.53 for the second.

Going from GGUGCCC to CUUAGCU, the “RNAcompete 7-mer binding Z-score” value falls from 0.0495 to -0.832.

Going from CCUUGUC to AUUUUCU, the “RNAcompete 7-mer binding Z-score” value rises from -0.89 to -0.803.

Going from CUUCUGC to UUACUGC, the “RNAcompete 7-mer binding Z-score” value rises from -0.959 to -0.799.

Compared with AGAAAGG, AGUAAGU is lower in “RNAcompete 7-mer binding Z-score” value: 4.73 for the first, 0.188 for the second.

Compared with AGUAAGG, CAAAGGU is lower in “RNAcompete 7-mer binding Z-score” value: 3.47 for the first, 1.62 for the second.

First: GAAAGGU
Second: AAAAAGG
The “RNAcompete 7-mer binding Z-score” value of the first is higher: 4.42 for the first, 2.19 for the second.

First: CGAAAGG
Second: GAAAAAG
The “RNAcompete 7-mer binding Z-score” value of the first is higher: 1.98 for the first, 1.52 for the second.

First: GAAAAGG
Second: UGAAAGG
The “RNAcompete 7-mer binding Z-score” value of the first is higher: 4.73 for the first, 2.76 for the second.

Going from CGUAAGG to AAAAGGU, the “RNAcompete 7-mer binding Z-score” value rises from 0.844 to 2.52.

Compared with GCGUGUC, GCAUCGA is higher in “RNAcompete 7-mer binding Z-score” value: -0.235 for the first, -0.22 for the second.

Going from CGCCUCA to CGGAGCA, the “RNAcompete 7-mer binding Z-score” value rises from -0.748 to 1.02.

Compared with GCAGCGG, GUUCUAC is lower in “RNAcompete 7-mer binding Z-score” value: 2.14 for the first, -0.759 for the second.

Compared with GAUAAGG, CAUAAGG is lower in “RNAcompete 7-mer binding Z-score” value: 3.81 for the first, 0.548 for the second.

Compared with GAUAAGU, GUAAAAG is higher in “RNAcompete 7-mer binding Z-score” value: 0.0969 for the first, 0.767 for the second.

Going from GUAAAGG to GUAAAGU, the “RNAcompete 7-mer binding Z-score” value falls from 3.36 to 0.396.

Compared with CCUACAG, UGACACA is higher in “RNAcompete 7-mer binding Z-score” value: -0.752 for the first, -0.315 for the second.

First: UUCUUAU
Second: CGAACGC
The “RNAcompete 7-mer binding Z-score” value of the first is lower: -0.744 for the first, -0.256 for the second.

First: CCAUUUU
Second: AUUACAC
The “RNAcompete 7-mer binding Z-score” value of the first is lower: -1.08 for the first, -0.537 for the second.

Going from GGCUCAA to CCCUCUU, the “RNAcompete 7-mer binding Z-score” value falls from -0.122 to -0.89.

Going from UAAAGGG to CAAAGGG, the “RNAcompete 7-mer binding Z-score” value rises from 2.65 to 2.78.

First: AAAAGGA
Second: AAAAGGG
The “RNAcompete 7-mer binding Z-score” value of the first is lower: 3.25 for the first, 3.58 for the second.

Compared with CAAAGGA, UAAAGGA is higher in “RNAcompete 7-mer binding Z-score” value: 1.34 for the first, 1.64 for the second.

First: CUUUCGC
Second: UGAAGAU
The “RNAcompete 7-mer binding Z-score” value of the first is lower: -0.967 for the first, -0.00877 for the second.

First: CAAUGGU
Second: GAAUGGA
The “RNAcompete 7-mer binding Z-score” value of the first is lower: 1.25 for the first, 3.56 for the second.

Going from CAAUGGA to AAAUGGA, the “RNAcompete 7-mer binding Z-score” value rises from 1.4 to 3.34.

Compared with GAAUGGC, GAAUGGU is higher in “RNAcompete 7-mer binding Z-score” value: 1.68 for the first, 2.65 for the second.

First: AAAUGUA
Second: UAAUGGG
The “RNAcompete 7-mer binding Z-score” value of the first is lower: 0.0859 for the first, 2.89 for the second.

Compared with GAAUGGG, UAAUGGA is lower in “RNAcompete 7-mer binding Z-score” value: 4.77 for the first, 1.64 for the second.

First: ACAUGGA
Second: CAAUGGG
The “RNAcompete 7-mer binding Z-score” value of the first is lower: 1.76 for the first, 3.4 for the second.

Going from UGCGCUU to CCCUCAG, the “RNAcompete 7-mer binding Z-score” value falls from -0.744 to -0.81.

First: CUCCGUC
Second: GACAAGC
The “RNAcompete 7-mer binding Z-score” value of the first is lower: -0.894 for the first, -0.0233 for the second.

First: GGCCGGU
Second: GAUUCCA
The “RNAcompete 7-mer binding Z-score” value of the first is higher: 0.279 for the first, -0.519 for the second.

First: GUAUGGA
Second: AAAUGGC
The “RNAcompete 7-mer binding Z-score” value of the first is higher: 2.44 for the first, 1.42 for the second.

Compared with AAAUGGU, AAAUGGG is higher in “RNAcompete 7-mer binding Z-score” value: 2.73 for the first, 4.04 for the second.

First: GUAUGGG
Second: CUAUGGG
The “RNAcompete 7-mer binding Z-score” value of the first is higher: 4.06 for the first, 1.08 for the second.

Going from CGGAUAU to GGUGUCG, the “RNAcompete 7-mer binding Z-score” value rises from 0.348 to 1.21.

First: AGUAUGC
Second: CCCAGCU
The “RNAcompete 7-mer binding Z-score” value of the first is higher: 0.0204 for the first, -0.657 for the second.

Compared with CUAGACA, UUGGGCG is higher in “RNAcompete 7-mer binding Z-score” value: -0.621 for the first, 2.45 for the second.

Compared with AGGCCCG, CGCUUUC is lower in “RNAcompete 7-mer binding Z-score” value: -0.759 for the first, -0.77 for the second.

Compared with AGGGGCA, UGGGGCG is higher in “RNAcompete 7-mer binding Z-score” value: 2.36 for the first, 2.66 for the second.

Compared with UGGGGGC, UGGGCGG is higher in “RNAcompete 7-mer binding Z-score” value: 3.18 for the first, 3.38 for the second.

First: UGGGGCA
Second: UGGGGCC
The “RNAcompete 7-mer binding Z-score” value of the first is higher: 3.52 for the first, 0.76 for the second.

First: UGGGGGG
Second: AGGGCGG
The “RNAcompete 7-mer binding Z-score” value of the first is higher: 3.39 for the first, 2.23 for the second.

First: UGGGCGC
Second: GGGGGCA
The “RNAcompete 7-mer binding Z-score” value of the first is lower: 0.989 for the first, 2.33 for the second.

First: UUGGGGG
Second: UUGGGGC
The “RNAcompete 7-mer binding Z-score” value of the first is higher: 3.03 for the first, 2.04 for the second.

Compared with UUGGAAU, AGUUCAA is lower in “RNAcompete 7-mer binding Z-score” value: 0.57 for the first, -0.311 for the second.

First: ACACAUG
Second: AUGCUAU
The “RNAcompete 7-mer binding Z-score” value of the first is higher: -0.0962 for the first, -0.65 for the second.

First: GAAAAUG
Second: AAAAUUU
The “RNAcompete 7-mer binding Z-score” value of the first is higher: 1.46 for the first, -0.544 for the second.

Compared with AAGGACA, CUGAUAA is lower in “RNAcompete 7-mer binding Z-score” value: 3.12 for the first, -0.566 for the second.

First: UCGGGUC
Second: ACCAGUC
The “RNAcompete 7-mer binding Z-score” value of the first is higher: 0.512 for the first, -0.602 for the second.

Compared with ACCAGGU, GCCUAUU is lower in “RNAcompete 7-mer binding Z-score” value: 0.399 for the first, -0.901 for the second.
